The source made the active and inactive calls.
Key:
[1] = tested on: PRMT1 (protein arginine N-methyltransferase 1); experiment: PRMT1 binders on small-molecule microarrays, primary screen, biochemical, small-molecule microarray, 635 nm fluorescence (AID 1088); conditions: small-molecule microarray binding, higher = more signal;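 note: binding of Prmt1 protein to compounds spotted on small-molecule microarray slides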
[2] = yeast growth modulation, basal conditions, primary screen, YJM789 clinical isolate, OD600, 24 h (AID 1089);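 note: growth of clinical yeast isolate S. cerevisiae YJM 789 seeded 1000 cells per well; test concentration not given here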; conditions: S. cerevisiae YJM789 growth, higher = more signal, called active from +8 up or from −8 down
[3] = fission yeast growth modulation, primary screen, strain 972, OD600, 24 h, no modulator (AID 1090);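 note: basal condition with compound alone and no growth modifier present; test concentration not given here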; conditions: S. pombe 972 growth, higher = more signal, called active from +8 up or from −8 down
[4] = S. cerevisiae growth modulation with rapamycin, primary screen, strain BY4716, OD600, 96 h (AID 1091); conditions: higher = more signal, called active from +8 up or from −8 down; note: test concentration not given here
[5] = target: Torsin-1A-interacting protein 2 (Homo sapiens) (UniProt Q8NFQ8); experiment: LULL1 binders on small-molecule microarray, primary screen, cell lysate, human LULL1 lysate, 635/667 nm fluorescence (AID 1092); conditions: hLULL1 lysate binding, 635 nm fluorescence, higher = more signal;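 note: probe is lysate of COS7 cells overexpressing human LULL1; score merges per-feature 667 nm fluorescence with signal-to-noise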
Torsin-1A-interacting protein 2 (Homo sapiens), sequence (Q8NFQ8 whole entry, looked up): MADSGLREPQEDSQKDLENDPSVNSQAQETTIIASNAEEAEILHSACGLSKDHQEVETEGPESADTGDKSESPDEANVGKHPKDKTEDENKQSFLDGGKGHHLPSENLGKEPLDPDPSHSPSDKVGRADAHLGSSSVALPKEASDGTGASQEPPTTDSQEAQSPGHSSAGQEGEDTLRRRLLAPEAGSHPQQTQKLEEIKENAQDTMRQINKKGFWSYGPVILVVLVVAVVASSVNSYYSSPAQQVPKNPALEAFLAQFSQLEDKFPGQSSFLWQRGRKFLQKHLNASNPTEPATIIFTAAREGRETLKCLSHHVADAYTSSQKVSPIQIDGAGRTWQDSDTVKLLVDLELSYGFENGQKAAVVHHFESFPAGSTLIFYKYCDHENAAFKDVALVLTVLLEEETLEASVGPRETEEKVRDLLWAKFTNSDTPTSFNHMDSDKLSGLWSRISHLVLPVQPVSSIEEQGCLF

[6] = E. coli growth modulation, two-sided OD650, primary screen, E. coli filamentation project, strain DRC41, 24 h (AID 1093); conditions: OD650, 24 h, higher = more signal, called active from +8 up or from −8 down;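 note: MC1000 strain lacking acrAB efflux and sulA so SOS filamentation is blocked; test concentration not given here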
[7] = small-molecule microarray binders of probe aLefty2, primary screen, biochemical, biotinylated probe, 635/667 nm fluorescence (AID 1094); conditions: higher = more signal;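 note: score merges spot fluorescence near 667 nm with spot signal-to-noise ratio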
[8] = tested on: Noggin (protein binding on small-molecule microarray); experiment: Noggin binders on small-molecule microarray, primary screen, biochemical, 635/667 nm fluorescence (AID 1095); conditions: 635 nm fluorescence, higher = more signal;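 note: score merges 667 nm feature fluorescence with signal to noise over triplicate slides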
[9] = target: Neurogenic locus notch homolog protein 3 (Homo sapiens) (UniProt Q9UM47); experiment: NOTCH3 binders on small-molecule microarray, primary screen, biochemical, 635/667 nm fluorescence (AID 1096); conditions: NOTCH3 binding, 635 nm fluorescence, higher = more signal
Neurogenic locus notch homolog protein 3 (Homo sapiens), sequence (Q9UM47 whole entry, looked up): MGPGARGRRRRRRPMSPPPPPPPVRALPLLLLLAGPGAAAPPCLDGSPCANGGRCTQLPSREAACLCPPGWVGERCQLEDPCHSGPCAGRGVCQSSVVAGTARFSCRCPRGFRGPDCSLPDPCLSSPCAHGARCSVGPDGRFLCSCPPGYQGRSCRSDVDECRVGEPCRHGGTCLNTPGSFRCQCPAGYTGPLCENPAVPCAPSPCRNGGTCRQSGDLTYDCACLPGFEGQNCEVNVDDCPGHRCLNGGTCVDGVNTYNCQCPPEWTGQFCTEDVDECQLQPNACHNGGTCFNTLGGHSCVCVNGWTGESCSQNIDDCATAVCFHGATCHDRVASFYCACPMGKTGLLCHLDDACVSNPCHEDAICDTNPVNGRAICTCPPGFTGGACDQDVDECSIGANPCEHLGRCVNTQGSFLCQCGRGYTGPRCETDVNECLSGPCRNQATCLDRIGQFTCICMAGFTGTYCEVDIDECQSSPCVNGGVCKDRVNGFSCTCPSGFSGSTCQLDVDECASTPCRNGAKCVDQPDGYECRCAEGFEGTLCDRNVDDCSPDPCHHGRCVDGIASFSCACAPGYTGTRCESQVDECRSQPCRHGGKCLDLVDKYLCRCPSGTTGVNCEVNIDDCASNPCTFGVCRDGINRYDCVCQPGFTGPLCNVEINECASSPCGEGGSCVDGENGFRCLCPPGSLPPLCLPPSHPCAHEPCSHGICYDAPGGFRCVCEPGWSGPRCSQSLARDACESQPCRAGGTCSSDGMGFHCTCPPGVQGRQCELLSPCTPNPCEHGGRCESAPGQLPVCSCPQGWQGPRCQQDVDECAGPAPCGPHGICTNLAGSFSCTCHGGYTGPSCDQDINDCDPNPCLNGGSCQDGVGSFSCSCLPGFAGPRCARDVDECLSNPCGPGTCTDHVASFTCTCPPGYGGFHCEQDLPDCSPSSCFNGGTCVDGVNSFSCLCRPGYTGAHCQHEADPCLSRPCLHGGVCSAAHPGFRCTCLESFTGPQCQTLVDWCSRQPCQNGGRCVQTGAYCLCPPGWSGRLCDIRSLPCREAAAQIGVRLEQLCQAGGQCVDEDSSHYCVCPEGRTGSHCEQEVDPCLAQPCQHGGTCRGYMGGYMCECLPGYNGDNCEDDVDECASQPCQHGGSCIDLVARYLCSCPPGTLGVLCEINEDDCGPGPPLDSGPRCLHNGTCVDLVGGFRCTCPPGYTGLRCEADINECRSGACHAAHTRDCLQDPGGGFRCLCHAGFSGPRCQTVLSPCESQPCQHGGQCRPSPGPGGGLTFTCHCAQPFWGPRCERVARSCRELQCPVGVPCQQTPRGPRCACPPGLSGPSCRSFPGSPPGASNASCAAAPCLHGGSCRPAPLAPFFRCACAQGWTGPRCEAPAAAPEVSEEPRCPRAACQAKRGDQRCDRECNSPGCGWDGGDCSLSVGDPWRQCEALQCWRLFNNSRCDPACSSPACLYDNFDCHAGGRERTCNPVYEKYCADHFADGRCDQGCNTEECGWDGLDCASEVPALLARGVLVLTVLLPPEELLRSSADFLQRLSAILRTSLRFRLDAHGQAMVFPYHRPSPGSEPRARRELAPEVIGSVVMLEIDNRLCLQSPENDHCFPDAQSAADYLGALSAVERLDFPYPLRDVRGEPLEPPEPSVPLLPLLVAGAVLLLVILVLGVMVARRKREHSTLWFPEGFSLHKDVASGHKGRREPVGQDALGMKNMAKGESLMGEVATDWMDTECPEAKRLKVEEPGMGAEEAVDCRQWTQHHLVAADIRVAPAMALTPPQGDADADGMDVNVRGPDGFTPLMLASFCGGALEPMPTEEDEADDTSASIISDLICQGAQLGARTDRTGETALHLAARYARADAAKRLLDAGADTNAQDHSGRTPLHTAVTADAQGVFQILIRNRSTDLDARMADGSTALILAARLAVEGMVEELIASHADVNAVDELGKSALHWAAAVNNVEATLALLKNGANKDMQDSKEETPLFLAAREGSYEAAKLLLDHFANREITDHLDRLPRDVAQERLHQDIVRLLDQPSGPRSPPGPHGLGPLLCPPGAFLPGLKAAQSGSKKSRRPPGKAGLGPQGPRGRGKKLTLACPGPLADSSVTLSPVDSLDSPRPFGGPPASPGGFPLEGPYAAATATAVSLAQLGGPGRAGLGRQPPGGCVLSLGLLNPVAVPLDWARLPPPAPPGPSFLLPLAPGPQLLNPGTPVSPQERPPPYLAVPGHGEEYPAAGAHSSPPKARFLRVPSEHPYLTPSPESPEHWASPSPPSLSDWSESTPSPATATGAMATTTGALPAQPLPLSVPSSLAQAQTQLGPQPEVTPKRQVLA

[10] = small-molecule microarray binders of probe aEGFR, primary screen, biochemical, biotinylated probe, 635/667 nm fluorescence (AID 1097); conditions: higher = more signal;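 note: probe is a biotinylated anti-EGFR antibody binding compounds printed on slides; score combines fluorescence near 667 nm and signal to noise of each spot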
[11] = tested on: Plasmodium falciparum Sir2 (PF13_0152, Sir2A); experiment: pfSir2 binders on small-molecule microarrays, primary screen, biochemical, small-molecule microarray, 635 nm fluorescence (AID 1098); conditions: small-molecule microarray binding, fluorescence 635 nm; higher = more signal;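 note: score merges spot fluorescence intensity with its signal-to-noise ratio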
[12] = small-molecule microarray binders of probe aDKK1, primary screen, biochemical, biotinylated probe, 635/667 nm fluorescence (AID 1099); conditions: higher = more signal;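 note: score merges 667nm spot fluorescence with signal to noise across triplicate slides; reference of the scale not given here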
[13] = small-molecule microarray binders of probe aCHRDL2, primary screen, biochemical, biotinylated probe, 635/667 nm fluorescence (AID 1100); conditions: higher = more signal
[14] = splicing luciferase reporter signal modulators, primary screen, spliceosome inhibition project, cell-based, HEK293, splice +/- reporter (AID 1101); conditions: luminescence, 24 h, higher = more signal, called active from +8 up or from −8 down;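 note: HEK293 cells carrying a splicing-competent luciferase reporter gene; test concentration not given here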
[15] = target: Fibroblast growth factor 10 (Homo sapiens) (UniProt O15520); experiment: FGF10 binders on small-molecule microarrays, primary screen, biochemical, small-molecule microarray, 635 nm fluorescence (AID 1102); conditions: FGF10 binding, fluorescence 635 nm, higher = more signal
Fibroblast growth factor 10 (Homo sapiens), sequence (O15520 whole entry, looked up): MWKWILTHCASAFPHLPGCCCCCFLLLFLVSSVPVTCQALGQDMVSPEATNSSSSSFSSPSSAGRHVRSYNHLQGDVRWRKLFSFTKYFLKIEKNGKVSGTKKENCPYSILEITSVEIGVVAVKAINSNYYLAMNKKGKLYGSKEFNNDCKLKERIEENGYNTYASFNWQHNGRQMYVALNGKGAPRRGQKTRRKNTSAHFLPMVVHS

[16] = tested on: glycogen synthase kinase-3 (GSK3A per assay name; protocol says GSK3B); experiment: GSK3 binders on small-molecule microarrays, primary screen, biochemical, small-molecule microarray, 635 nm fluorescence, GSK3A (AID 1103); conditions: small-molecule microarray binding, fluorescence 635 nm; higher = more signal; note: the record names both GSK3A and GSK3B
[17] = target: Epidermal growth factor receptor (Homo sapiens) (UniProt P00533); experiment: EGFR binders on small-molecule microarrays, primary screen, biochemical, small-molecule microarray, 635 nm fluorescence (AID 1104); conditions: EGFR binding, higher = more signal;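 note: score merges 667 nm emission intensity with spot signal to noise over triplicate slides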
Epidermal growth factor receptor (Homo sapiens), sequence (P00533 whole entry, looked up): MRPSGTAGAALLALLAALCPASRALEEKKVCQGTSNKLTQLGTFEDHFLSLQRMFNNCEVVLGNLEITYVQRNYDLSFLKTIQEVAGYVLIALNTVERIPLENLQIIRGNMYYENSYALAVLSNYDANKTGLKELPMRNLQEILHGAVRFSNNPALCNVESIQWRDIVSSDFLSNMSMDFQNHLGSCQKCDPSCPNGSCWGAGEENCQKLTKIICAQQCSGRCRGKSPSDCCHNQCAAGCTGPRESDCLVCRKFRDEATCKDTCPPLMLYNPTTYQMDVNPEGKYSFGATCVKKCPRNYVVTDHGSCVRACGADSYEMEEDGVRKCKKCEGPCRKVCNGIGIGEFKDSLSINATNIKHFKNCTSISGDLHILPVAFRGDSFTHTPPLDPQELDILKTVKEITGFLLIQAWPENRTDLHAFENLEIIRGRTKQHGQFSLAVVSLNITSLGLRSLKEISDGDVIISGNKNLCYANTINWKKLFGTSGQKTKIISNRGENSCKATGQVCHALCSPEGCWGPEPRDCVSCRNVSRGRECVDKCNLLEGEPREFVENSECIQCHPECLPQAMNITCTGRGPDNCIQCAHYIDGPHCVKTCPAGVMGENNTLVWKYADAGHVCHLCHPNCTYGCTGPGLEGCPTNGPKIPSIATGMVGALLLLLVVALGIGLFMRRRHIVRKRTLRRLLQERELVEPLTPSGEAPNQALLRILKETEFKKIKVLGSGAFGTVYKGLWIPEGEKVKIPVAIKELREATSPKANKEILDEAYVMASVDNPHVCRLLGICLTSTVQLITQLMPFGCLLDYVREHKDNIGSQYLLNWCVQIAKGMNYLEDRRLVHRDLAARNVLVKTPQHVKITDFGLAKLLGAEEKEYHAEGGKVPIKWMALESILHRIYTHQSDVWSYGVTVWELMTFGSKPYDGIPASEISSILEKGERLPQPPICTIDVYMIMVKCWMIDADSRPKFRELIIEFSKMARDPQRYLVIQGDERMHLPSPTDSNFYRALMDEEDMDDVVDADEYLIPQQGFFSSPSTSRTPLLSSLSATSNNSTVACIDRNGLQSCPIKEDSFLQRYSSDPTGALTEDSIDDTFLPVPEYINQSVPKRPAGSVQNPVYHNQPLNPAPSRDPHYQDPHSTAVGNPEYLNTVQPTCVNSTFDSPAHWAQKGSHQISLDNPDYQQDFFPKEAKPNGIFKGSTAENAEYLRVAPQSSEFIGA

[18] = target: Follistatin-related protein 3 (Homo sapiens) (UniProt O95633); experiment: FSTL3 binders on small-molecule microarrays, primary screen, biochemical, small-molecule microarray, 635 nm fluorescence (AID 1105); conditions: FSTL3 binding, higher = more signal;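 note: score merges emission near 667 nm and signal to noise per printed spot across three slides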
Follistatin-related protein 3 (Homo sapiens), sequence (O95633 whole entry, looked up): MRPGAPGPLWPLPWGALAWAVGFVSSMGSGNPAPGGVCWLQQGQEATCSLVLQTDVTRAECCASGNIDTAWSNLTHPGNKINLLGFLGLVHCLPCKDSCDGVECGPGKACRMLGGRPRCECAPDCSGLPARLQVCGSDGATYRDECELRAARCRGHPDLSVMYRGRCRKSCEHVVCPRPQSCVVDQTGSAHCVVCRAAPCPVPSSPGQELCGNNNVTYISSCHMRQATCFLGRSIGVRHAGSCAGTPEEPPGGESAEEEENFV

[19] = target: Dickkopf-related protein 1 (Homo sapiens) (UniProt O94907); experiment: DKK1 binders on small-molecule microarrays, primary screen, biochemical, small-molecule microarray, 635 nm fluorescence scan (AID 1106); conditions: DKK1 binding, higher = more signal;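 note: score merges emission near 667 nm with signal to noise over three replicate slides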
Dickkopf-related protein 1 (Homo sapiens), sequence (O94907 whole entry, looked up): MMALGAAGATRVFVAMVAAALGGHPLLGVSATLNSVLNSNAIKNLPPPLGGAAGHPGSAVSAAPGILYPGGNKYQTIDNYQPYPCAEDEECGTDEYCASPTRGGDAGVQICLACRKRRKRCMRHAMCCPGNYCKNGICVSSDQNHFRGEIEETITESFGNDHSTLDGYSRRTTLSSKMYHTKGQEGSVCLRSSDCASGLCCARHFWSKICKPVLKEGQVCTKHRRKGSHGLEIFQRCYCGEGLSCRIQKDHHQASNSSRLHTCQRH

[20] = tested on: Inhibin beta A chain (activin A); experiment: INHBA (activin A) binders on microarrays, primary screen, biochemical, small-molecule microarray, 635 nm fluorescence scan (AID 1107); conditions: small-molecule microarray binding, higher = more signal;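 note: mouse activin A protein probed at 4.33 µg/mL on printed slides; score merges bound-protein fluorescence near 667 nm with spot signal-to-noise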

| Compound | composite z-score [1] | z-score [2] | z-score [3] | z-score [4] | composite z-score [5] | z-score [6] | composite z-score [7] | composite z-score [8] | composite z-score [9] | composite z-score [10] | composite z-score [11] | composite z-score [12] | composite z-score [13] | z-score [14] | composite z-score [15] | composite z-score [16] | composite z-score [17] | composite z-score [18] | composite z-score [19] | composite z-score [20] |
| --- | --- | --- | --- | --- | --- | --- | --- | --- | --- | --- | --- | --- | --- | --- | --- | --- | --- | --- | --- | --- |
| CCOC(=O)c1ccc(NC(=O)O[C@H]2[C@H](OC(=O)Nc3ccc4c(c3)OCO4)[C@H](OC(=O)Nc3ccc4c(c3)OCO4)[C@@H](OC)O[C@@H]2CO)cc1 | 1.54 | 1.21 (inactive) | 1.57 (inactive) | 6.12 (inactive) | 3.1 | 0.62 (inactive) | 0.17 | 1.34 | 1.06 | 0.251 | 1.56 | 0.901 | 0.944 | 0.646 (inactive) | 1.33 | 1.33 | 0.517 | 1.39 | 1 | 0.673 |
| COc1ccc(CN(C2=CC[C@@]3(C(N)=O)C(=O)C(Cl)=C(Cl)C(=O)[C@@]3(C#N)C2)S(=O)(=O)c2ccc(Br)cc2)cc1 | -0.196 | -1.62 (inactive) | -2.63 (inactive) | -0.266 (inactive) | 3.31 | 1.29 (inactive) | 0.0496 | -0.0701 | -0.366 | -0.111 | -0.201 | 0.661 | 0.84 | -2.69 (inactive) | 0.0024 | -0.139 | -0.733 | -0.0224 | -1.28 | 1.03 |
| COC(=O)[C@@]1(Cc2ccc(OC)cc2)[C@H]2c3cc(C(=O)N4CCCC4)n(Cc4cccc5ccccc45)c3C[C@H]2CN1C(=O)c1ccccc1 | -0.88 | 0.221 (inactive) | 1.82 (inactive) | 2.29 (inactive) | 3.02 | 0.0929 (inactive) | 0.0082 | 0.15 | 0.981 | 0.087 | 0.654 | 0.741 | 1.08 | -0.261 (inactive) | 0.821 | 0.407 | -0.282 | 0.293 | -0.724 | 0.849 |

— PubChem BioAssay
